From PubChem BioAssay (Tox21)
Results filed as inconclusive are left out. Active and inactive are the calls of the source. Unless noted, calls come from the whole dose curve; as a rule, active = well fitted curve in the direction sought with a large enough effect in the repeat runs; inconclusive = weak or mixed curves; inactive = no such curve, though single readings can be large; an effect the other way counts as inactive or inconclusive.

Key:
[1] = qHTS assay to identify small molecule agonists of the hypoxia (HIF-1) signaling pathway - cell viability counter screen (AID 1224844; calls by dose curve; note: nearly all actives have a fitted effect of over 50% in size)
Outline: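 Multiplexed with the HRE beta-lactamase assay, this viability read used CellTiter-Glo luminescence (30 min, RT) on HRE-bla ME-180 cells treated 17 hrs with compounds in 0.5% dialyzed FBS medium.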

[2] = qHTS assay to identify small molecule agonists of H2AX (AID 1224845; active = well fitted activation curve with a large enough effect in the signal ratio in the repeat runs, not every such curve was filed as active; the % refers to the signal ratio)
Outline: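 Wild-type CHO-K1 cells, plated overnight, exposed 3hr at 37C to 15 concentrations (0.76% DMSO final). Lysed, then HTRF anti-pH2AX (S139) cryptate and anti-H2AX-d2 antibodies, 24 hr room temperature; 665/620 nm emission read.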

[3] = qHTS assay to identify small molecule agonists of the hypoxia (HIF-1) signaling pathway (AID 1224846; active = well fitted activation curve with a large enough effect in the signal ratio in the repeat runs, not every such curve was filed as active; the % refers to the signal ratio)
Outline: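 Hypoxia-pathway activation was scored as increased beta-lactamase from an HRE-controlled reporter in ME-180 cells; plated at 2,000 cells per well with 0.5% dialyzed FBS, they were exposed 17 hrs to compounds and then given CCF4-AM.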

[4] = qHTS assay to identify small molecule agonists of H2AX - cell viability counter screen (AID 1224847; calls by dose curve; note: top concentration of the series differs between compounds; nearly all actives have a fitted effect of over 30% in size)
Outline: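 CHO-K1 wt, 1000 cells/well, o/n 37C; cpds 15 conc, 3 h 37C, 0.76% DMSO; CellTiter-Glo, 30 min RT, luminescence.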

[5] = qHTS RealTime-Glo MT Cell Viability Assay in HepG2 cells - 24 hour (AID 1224867); note: nearly all actives have a fitted effect of over 50% in size
Outline: (§1)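 qHTS, HepG2, 600 cells/well, RealTime-Glo (NanoLuc + prosubstrate) added with cells; 5 h preincubation; DMSO compound addition; 37 C; luminescence at 0/8/16/24/32/40 h.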

[6] = qHTS RealTime-Glo MT Cell Viability Assay in HEK293 cells - 32 hour (AID 1224868); note: top concentration of the series differs between compounds; nearly all actives have a fitted effect of over 50% in size
Outline: (§2)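 Assay medium contained NanoLuc luciferase plus cell-permeant prosubstrate, added with HEK293 cells at 600 cells/well. After 5 h at 37 C/5% CO2 compounds were added; plates stayed at 37 C for 40 h with serial luminescence reads.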

[7] = A CellTox Green Cytotoxicity Assay to monitor cytotoxicity in HEK293 cells - 0 hour (AID 1224869); note: nearly all actives have a fitted effect of over 50% in size
Outline: (§3)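 Seeding of HEK293 cells together with cytotoxicity dye preceded a 5 h incubation at 37 C/5% CO2. Test compounds in DMSO were then added and fluorescence monitored across 40 h.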

[8] = qHTS RealTime-Glo MT Cell Viability Assay in HepG2 cells - 40 hour (AID 1224870); note: nearly all actives have a fitted effect of over 50% in size
Outline: (§4)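 HepG2 cells (600/well) mixed with RealTime-Glo MT reagent, settled 5 h at 37 C/5% CO2 before compound addition. Nonlytic NanoLuc luminescence from viable-cell prosubstrate reduction read repeatedly during 40 h treatment at 37 C.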

[9] = A CellTox Green Cytotoxicity Assay to monitor cytotoxicity in HEK293 cells - 40 hour (AID 1224871); note: nearly all actives have a fitted effect of over 45% in size
Outline: as §3

[10] = qHTS RealTime-Glo MT Cell Viability Assay in HEK293 cells - 16 hour (AID 1224872)
Outline: as §2

[11] = qHTS RealTime-Glo MT Cell Viability Assay in HepG2 cells - 8 hour (AID 1224873); note: nearly all actives have a fitted effect of over 55% in size
Outline: as §4

[12] = qHTS RealTime-Glo MT Cell Viability Assay in HEK293 cells - 40 hour (AID 1224874); details: RealTime-Glo luminescence; max response: active compounds read low; note: nearly all actives have a fitted effect of over 50% in size
Outline: (§5)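 Tox21 screen in HEK293 using RealTime-Glo MT chemistry, with cells and reagent co-dispensed. Luminescence proportional to viable cell number was captured at intervals during 40 h compound exposure at 37 C.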

[13] = A CellTox Green Cytotoxicity Assay to monitor cytotoxicity in HEK293 cells - 24 hour (AID 1224875); note: series mostly up to about 77 µM; nearly all actives have a fitted effect of over 45% in size
Outline: as §3

[14] = A CellTox Green Cytotoxicity Assay to monitor cytotoxicity in HepG2 cells - 16 hour (AID 1224876); note: nearly all actives have a fitted effect of over 45% in size
Outline: (§6)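 Nonlytic assay: viable cells exclude the dye, so fluorescence scales with cell death. HepG2 at 600 cells/well, compounds added after 5 h, signal read across 40 h.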

[15] = qHTS RealTime-Glo MT Cell Viability Assay in HepG2 cells - 32 hour (AID 1224877); note: nearly all actives have a fitted effect of over 55% in size
Outline: as §1

[16] = A CellTox Green Cytotoxicity Assay to monitor cytotoxicity in HepG2 cells - 24 hour (AID 1224878); note: nearly all actives have a fitted effect of over 45% in size
Outline: as §6

[17] = A CellTox Green Cytotoxicity Assay to monitor cytotoxicity in HepG2 cells - 40 hour (AID 1224879); note: nearly all actives have a fitted effect of over 40% in size
Outline: as §6

[18] = qHTS RealTime-Glo MT Cell Viability Assay in HEK293 cells - 0 hour (AID 1224880)
Outline: as §5
% is set by controls: 0 for no effect and ±100 for the full control effect.

CC[N+]1(CCOC(=O)C(O)(c2ccccc2)c2ccccc2)CCCCC1
inactive: Potency [1] | Potency [2] | outcome [3] | Potency [4] | Potency [5] | Potency [6] | Potency [7] | Potency [8] | Potency [9] | Potency [10] | Potency [11] | max response [12] 4.06% | Potency [13] | Potency [14] | Potency [15] | Potency [16] | Potency [17] | outcome [18]

CC(C)C1(C)N=C(c2ncccc2C(=O)O)NC1=O (centres undefined)
inactive: Potency [1] | Potency [2] | outcome [3] | Potency [4] | Potency [5] | Potency [6] | Potency [7] | Potency [8] | Potency [9] | Potency [10] | Potency [11] | max response [12] 1.4% | Potency [14] | Potency [15] | Potency [16] | Potency [17] | outcome [18]

C[C@H]1O[C@H](OC2[C@@H](O)[C@@H](O)C(O)[C@H](O)[C@H]2O)[C@@H](N)C[C@@H]1N=C(N)C(=O)O (some centres undefined)
inactive: Potency [1] | Potency [2] | outcome [3] | Potency [4] | Potency [5] | Potency [6] | Potency [7] | Potency [8] | Potency [9] | Potency [10] | Potency [11] | max response [12] 5.07% | Potency [14] | Potency [15] | Potency [16] | Potency [17] | outcome [18]

CN1CC[C@]23c4c5ccc(O)c4O[C@H]2[C@@H](O)CC[C@H]3[C@H]1C5
inactive: Potency [1] | Potency [2] | outcome [3] | Potency [4] | Potency [5] | Potency [6] | Potency [7] | Potency [8] | Potency [9] | Potency [10] | Potency [11] | max response [12] -1.3% | Potency [14] | Potency [15] | Potency [16] | Potency [17] | outcome [18]

CCOP(=S)(OCC)SCSc1cc(Cl)ccc1Cl
inactive: Potency [1] | Potency [2] | outcome [3] | Potency [4] | Potency [5] | Potency [6] | Potency [7] | Potency [8] | Potency [9] | Potency [10] | Potency [11] | max response [12] 0.23% | Potency [14] | Potency [15] | Potency [16] | Potency [17] | outcome [18]

CC(C)(c1ccccc1)c1cc(-n2nc3ccccc3n2)c(O)c(C(C)(C)c2ccccc2)c1
inactive: Potency [1] | Potency [2] | outcome [3] | Potency [4] | Potency [5] | Potency [6] | Potency [7] | Potency [8] | Potency [9] | Potency [10] | Potency [11] | max response [12] 12.9% | Potency [13] | Potency [14] | Potency [15] | Potency [16] | Potency [17] | outcome [18]

O=C(NC(=O)c1cc(F)c(F)cc1Cl)Nc1cc(F)ccc1N1CCC(C(=O)O)CC1
inactive: Potency [1] | Potency [2] | outcome [3] | Potency [4] | Potency [5] | Potency [6] | Potency [7] | Potency [8] | Potency [9] | Potency [10] | Potency [11] | max response [12] 19.9% | Potency [13] | Potency [14] | Potency [15] | outcome [18]

OCCCl
inactive: Potency [1] | Potency [2] | outcome [3] | Potency [4] | Potency [5] | Potency [6] | Potency [7] | Potency [8] | Potency [9] | Potency [10] | Potency [11] | max response [12] 0.0487% | Potency [13] | Potency [14] | Potency [15] | Potency [16] | Potency [17] | outcome [18]

CN1C(=O)CN=C(c2ccccc2)c2cc([N+](=O)[O-])ccc21
inactive: Potency [1] | Potency [2] | outcome [3] | Potency [4] | Potency [5] | Potency [7] | Potency [8] | Potency [9] | Potency [10] | Potency [11] | max response [12] -12% | Potency [13] | Potency [14] | Potency [15] | Potency [16] | Potency [17] | outcome [18]

CCCCC1C(=O)NC(=O)N(C2CCCCC2)C1=O (centres undefined)
inactive: Potency [1] | Potency [2] | outcome [3] | Potency [4] | Potency [5] | Potency [6] | Potency [7] | Potency [8] | Potency [9] | Potency [10] | Potency [11] | max response [12] -0.655% | Potency [13] | Potency [14] | Potency [15] | Potency [16] | Potency [17] | outcome [18]

C[N+]1(CCF)[C@@H]2CC[C@H]1CC(OC(=O)C(O)(c1ccccc1)c1ccccc1)C2 (some centres undefined)
inactive: Potency [1] | Potency [2] | outcome [3] | Potency [4] | Potency [5] | Potency [7] | Potency [8] | Potency [9] | Potency [10] | Potency [11] | max response [12] 2.19% | Potency [13] | Potency [14] | Potency [15] | Potency [16] | Potency [17] | outcome [18]

O=C(N/N=C/c1ccc([N+](=O)[O-])o1)c1cc([N+](=O)[O-])cc([N+](=O)[O-])c1O
inactive: Potency [1] | Potency [2] | outcome [3] | Potency [4] | Potency [5] | Potency [6] | Potency [7] | Potency [8] | Potency [9] | Potency [10] | Potency [11] | max response [12] 8.45% | Potency [13] | Potency [14] | Potency [15] | Potency [16] | outcome [18]

Nc1ccccc1C(=O)OCC(O)CO (centres undefined)
inactive: Potency [1] | Potency [2] | outcome [3] | Potency [4] | Potency [5] | Potency [7] | Potency [8] | Potency [9] | Potency [10] | Potency [11] | max response [12] 9.15% | Potency [13] | Potency [14] | Potency [15] | Potency [16] | Potency [17] | outcome [18]

FC(Cl)(Cl)C(F)(Cl)Cl
inactive: Potency [1] | Potency [2] | outcome [3] | Potency [4] | Potency [5] | Potency [6] | Potency [7] | Potency [8] | Potency [9] | Potency [10] | Potency [11] | max response [12] -10.6% | Potency [13] | Potency [14] | Potency [15] | Potency [16] | Potency [17] | outcome [18]

CC(C)c1ccc(OP(=O)(Oc2ccc(C(C)C)cc2)Oc2ccc(C(C)C)cc2)cc1
inactive: Potency [1] | Potency [2] | outcome [3] | Potency [4] | Potency [5] | Potency [7] | Potency [8] | Potency [9] | Potency [10] | Potency [11] | max response [12] -29.6% | Potency [13] | Potency [14] | Potency [15] | Potency [16] | Potency [17] | outcome [18]
